According to PubChem BioAssay:

Test: small-molecule microarray binders of probe aCHRDL2, primary screen, biochemical, biotinylated probe, 635/667 nm fluorescence (AID 1100)
Settings: higher = more signal
With [N-]=[N+]=Nc1ccccc1C[C@]1(C(=O)O)N=C(c2ccc(OCCCO)cc2)O[C@H]1c1ccccc1 the composite z-score was 0.724.
With CN1C(=O)[C@@]2(Cc3ccccc3)N=C(c3ccc(OCCCO)cc3)O[C@H]2c2ccccc21 the composite z-score was 1.02.
Work on NC(=O)[C@@H]1[C@H]2C(=O)O[C@H](c3ccccc3)[C@H](c3ccccc3)N2[C@H](c2ccc(OCCO)cc2)[C@@]12C(=O)Nc1ccc(C#CCCO)cc12 yielded a composite z-score of 0.823.
Cc1ccc(S[C@]2(C(=O)NC(C)C)CC(=O)N(Cc3ccccc3Cl)[C@@H]2c2ccc(CO)cc2)cc1 showed a composite z-score of 0.865.
Work on CC(C)=CCCC(C)=CC(O)C1C=CC2C(=O)N(c3ccccc3)C(=O)C2N1Nc1ccccc1F (stereo unspecified) yielded a composite z-score of 0.0744.
COc1cc2c(cc1OC)CN(C(=O)[C@@H]1[C@H]3C(=O)O[C@H](c4ccccc4)[C@H](c4ccccc4)N3[C@H](c3ccc(O)cc3)[C@@]13C(=O)Nc1ccc(C#CCCO)cc13)CC2 gave a composite z-score of 0.562.
With COc1cc(NN2C(C(O)C3CCCCC3)C=CC3C(=O)N(C)C(=O)C32)cc(OC)c1OC (stereo unspecified) the composite z-score was 1.1.
CC(C)C(CO)N1C(=O)[C@@H]2[C@H]3C(=O)OCC=C[C@H]3OC23C=CCN(C(C)(C)C)C(=O)[C@@H]13 (stereo partly specified) gave a composite z-score of -0.348.
COC(=O)[C@@]1(Cc2ccc(OC)cc2)[C@H]2c3cc(C(=O)N4CCCC4)n(Cc4ccc(S(C)(=O)=O)cc4)c3C[C@H]2CN1C(=O)c1ccccc1 gave a composite z-score of 1.29.
Molecule CCCNC(=O)[C@@]1(Sc2ccc(C)cc2)CC(=O)N(C2CCCCC2)[C@@H]1c1ccc(CO)cc1I has a composite z-score of 0.91.
With CO[C@H]1O[C@H](CO)[C@@H](OC(=O)Nc2ccc(C#N)cc2)[C@@H]2OC(=O)[C@H](Cc3cccc(Br)c3)C/C=C/C[C@@H](Cc3cccc(Br)c3)C(=O)O[C@@H]12 the composite z-score was 0.534.
